± gives the standard deviation.

In this assay the test system is OVCAR-3-derived ovarian cancer stem-like cells (spheroids). Nature of the assay: cell growth relative to untreated control; higher = more growth (less inhibition). To be noted: 2.29 µM; 96 h. The procedure, abridged: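 Percent growth was calculated against untreated wells once blanks were subtracted and Grubbs outliers removed. The cells were OVCAR-3 spheroid-derived stem-like cells, trypsinized and plated at 50,000 cells/mL in stem cell medium on ultra-low attachment 96-well plates for a 24 h preincubation. They were then exposed to compounds at 2.29 uM for 96 h at 37°C, 5% CO2, in 4 replicate wells, and viability was measured by TOX8 resazurin fluorescence (ex 560/em 590 nm) after 4 h.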
`N#CC1(C#N)C2C=CC(c3coc4cccc2c34)C1(C#N)C#N` (centres undefined) registered a cell growth of 20.9 ± 5.5%.
Molecule `CO[C@@H]1[C@@H](OC(=O)c2ccc(C)[nH]2)[C@@H](O)[C@H](Oc2ccc3c(O)c(NC(=O)c4c[nH]c(C(=O)Nc5c(O)c6ccc(O[C@@H]7OC(C)(C)[C@H](OC)[C@@H](OC(=O)c8ccc(C)[nH]8)[C@H]7O)c(C)c6oc5=O)c4C)c(=O)oc3c2C)OC1(C)C` displayed a cell growth of 100 ± 22%.
Turning to `Cc1ccc(CC2(OCCN(C)C)CCC(C(C)(C)C)CC2)cc1` (centres undefined), the cell growth was determined as 82.2 ± 24%.
The same measure for `O=C(Nc1ccc2c(c1)oc(=O)c1ccccc12)C(Cl)Cl`: 10.2 ± 2.1%.
In turn, `CN(C)CCCN1c2ccccc2Sc2ccc3ccccc3c21` yielded a cell growth of 117 ± 58%.
In turn, `CN(C)C(=S)/N=c1\ss/c(=N\C(=S)N(C)C)n1-c1ccc2c(c1)OCO2` returned a cell growth of 76.4 ± 5.8%.
`Nc1ccccc1C(=O)NC(=O)Nc1ccc(Oc2ncc(Br)cn2)c(Cl)c1` registered a cell growth of 61.6 ± 21%.
The same measure for `O=c1oc2ccccc2cc1-c1ccc([N+](=O)[O-])cc1`: 38.6 ± 7.1%; for `COc1ccc2[nH]c3c(C)c4ccncc4c(C)c3c2c1`: 65.8 ± 11%.
For the molecule `CC1(C)CCCC2(C)C3=C(CCC12)C(=O)OC3` (centres undefined), the cell growth came to 84.4 ± 24%.
`[N-]=[N+]=Nc1ccc2c(c1)Sc1ccccc1N2CCCCN1CCN(Cc2ccc(C(=O)c3ccccc3)cc2)CC1` returned a cell growth of 95.1 ± 13%.
The molecule `Cc1c(Cl)ccc2c1NC(=O)C2(O)C(C(=O)c1ccccc1)c1ccccc1` (centres undefined) registered a cell growth of 107 ± 48%.
With `O=C(Nc1ccccc1-c1nn(C(=S)Nc2ccccc2)c(=S)n(C(=S)Nc2ccccc2)c1=O)C(F)(F)F`, the cell growth is 84.8 ± 15%.
Regarding `CC[C@]1(O)C[C@H]2CN(CCc3c([nH]c4ccccc34)[C@@](C(=O)OC)(c3cc4c(cc3OC)N(C=O)[C@H]3[C@@](O)(C(=O)OC)[C@H](OC(C)=O)[C@]5(CC)C=CCN6CC[C@]43[C@@H]65)C2)C1`, the cell growth was 27 ± 6%.

Values taken from the supplement of paper PMC3484114.
